Values without a mark were called inactive. Results filed as inconclusive are left out. Entries that show only a call come without a potency. Activity calls are given as the source filed them. Unless noted, the call rests on the fitted dose curve; in most records, active means well fitted curve in the direction sought with a large enough effect in the repeat runs; inconclusive means weak or mixed curves; inactive means no such curve, though single readings can be large; an effect the other way counts as inactive or inconclusive.
What was measured:
[1] = qHTS assay to identify small molecule agonists of the hypoxia (HIF-1) signaling pathway - cell viability counter screen (AID 1224844; calls by dose curve; further: nearly all actives have a fitted effect of over 50% in size)
In short: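 Tox21 10K compounds were added to HRE-bla ME-180 cells (0.5% dialyzed FBS) and incubated 17 hrs at 37C; ATP-based CellTiter-Glo luminescence then reported cell viability in the same wells.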

[2] = qHTS assay to identify small molecule agonists of H2AX (AID 1224845; active means well fitted activation curve with a large enough effect in the signal ratio in the repeat runs, not every such curve was filed as active; the % refers to the signal ratio)
In short: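 Wild-type CHO-K1 cells plated overnight, then exposed 3 hr at 37C to compounds at 15 concentrations (0.76% DMSO). Lysed, then HTRF anti-pH2AX(S139)-cryptate/anti-H2AX-d2 detection after 24 hr at room temperature; emissions 665 and 620 nm.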

[3] = qHTS assay to identify small molecule agonists of the hypoxia (HIF-1) signaling pathway (AID 1224846; active means well fitted activation curve with a large enough effect in the signal ratio in the repeat runs, not every such curve was filed as active; the % refers to the signal ratio)
In short: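 Steps: seed ME-180 HRE-bla cells (2,000/well, 0.5% dialyzed FBS); incubate 5 hrs at 37C; pin-transfer compounds or DMSO; incubate 17 hrs; add LiveBLAzer B/G substrate CCF4-AM; measure reporter activation by FRET.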

[4] = qHTS assay to identify small molecule agonists of H2AX - cell viability counter screen (AID 1224847; calls by dose curve; further: nearly all actives have a fitted effect of over 30% in size; further: potency means the concentration at half of the fitted maximal effect)
In short: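 Cells plated first: CHO-K1, 1000 per well in 10% FBS medium, incubated overnight at 37C. Then 15-point compound titration added (final DMSO 0.76%) for 3 hr. Finally CellTiter-Glo added and luminescence read.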

[5] = qHTS assay to identify small molecule antagonists of the estrogen related receptor (ERR) signaling pathway from Tox21 library (AID 1224848); further: nearly all actives have a fitted effect of over 50% in size; further: potency means the concentration at half of the fitted maximal effect
In short: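 Cells: ERR line, 2,000/well; 6 h preincubation 37 C/5% CO2. Cpd in DMSO via pin tool; 18 h, 37 C. ONE-Glo, 30 min RT, luminescence.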

[6] = qHTS assay to identify small molecule agonists of the estrogen related receptor (ERR) signaling pathway from Tox21 library (AID 1224849; calls by dose curve; further: nearly all actives have a fitted effect of over 15% in size); conditions: ERR reporter cell line, ONE-Glo luciferase, 18 h; at 92.4 µM (top of the series) unless noted
In short: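 Agonist signal is luciferase luminescence from an ERR reporter cell line treated 18 h at 37 C with DMSO-dissolved compounds, read 30 min after ONE-Glo addition at room temperature.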

[7] = qHTS RealTime-Glo MT Cell Viability Assay in HepG2 cells - 24 hour (AID 1224867); further: nearly all actives have a fitted effect of over 50% in size
In short: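 Luminescence read-out: viable HepG2 cells reduce a prosubstrate to a NanoLuc substrate, giving a signal proportional to live cell number. Reads taken at 0, 8, 16, 24, 32 and 40 h of compound exposure at 37 C.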

[8] = A CellTox Green Cytotoxicity Assay to monitor cytotoxicity in HEK293 cells - 0 hour (AID 1224869); further: nearly all actives have a fitted effect of over 50% in size
In short: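 Cytotoxicity was tracked continuously in HEK293 cells by a DNA-binding dye excluded from viable cells. Compounds were transferred in DMSO 5 h after seeding; fluorescence was recorded at intervals up to 40 h.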

[9] = qHTS RealTime-Glo MT Cell Viability Assay in HepG2 cells - 40 hour (AID 1224870); further: nearly all actives have a fitted effect of over 50% in size
In short: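 HepG2 cells mixed with RealTime-Glo MT reagents (NanoLuc plus cell-permeant prosubstrate) were seeded at 600 cells/well, incubated 5 h at 37 C/5% CO2, then pinned with compounds in DMSO; nonlytic luminescence tracked viability during 40 h treatment.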

[10] = qHTS RealTime-Glo MT Cell Viability Assay in HEK293 cells - 32 hour (AID 1224868)
In short: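 Nonlytic real-time viability readout: viable cells convert prosubstrate to NanoLuc substrate, giving luminescence proportional to live cell number. HEK293, 600 cells/well, compound added after 5 h, continuous culture at 37 C.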

Structure (SMILES)	Potency [1]	Potency [2]	Potency [3]	Potency [4]	Potency [5]	activity change, positive = activation [6]	Potency [7]	Potency [8]	Potency [9]	Potency [10]
CSSC	inactive	inactive	inactive	inactive	inactive	-6.7%	inactive	inactive	inactive	
CC(C)=CC1C(C(=O)OC(C#N)c2cccc(Oc3ccccc3)c2)C1(C)C (stereo not given)	inactive	inactive	inactive	inactive	inactive		inactive		inactive	
CCN(CC)Cc1nccn1-c1ccc([N+](=O)[O-])cc1C(=O)c1ccccc1Cl	inactive	inactive	inactive	inactive	inactive	-10.7% [at 42.5 µM]	inactive	inactive	inactive	
C#CCO	inactive	inactive	inactive	inactive			inactive	inactive	inactive	inactive
CNN	inactive	inactive	inactive	inactive			inactive	inactive		inactive
CN=C=O	inactive	inactive	inactive	inactive	inactive	0.484%	inactive	inactive	inactive	inactive
CCOP(=S)(OCC)Oc1cc(C)nc(N(CC)CC)n1	inactive	inactive	inactive	inactive		-21.1%	inactive	inactive	inactive	inactive
O=C(O)CCCCCCNC1c2ccccc2CCc2ccccc21	inactive	inactive	inactive	inactive			inactive	inactive	inactive	inactive
ClCBr	inactive	inactive	inactive	inactive	inactive	5.96%	inactive	inactive	inactive	inactive
O.O.O.O.O.O.O=S(=O)([O-])[O-].[Ni+2]	inactive	inactive	inactive	inactive			inactive	inactive		inactive
ClC1(Cl)C2(Cl)C3(Cl)C4(Cl)C(Cl)(Cl)C5(Cl)C3(Cl)C1(Cl)C5(Cl)C24Cl (stereo not given)	inactive	inactive	inactive	inactive	inactive		inactive	inactive	inactive	inactive
O=c1[nH]c2cc(Cl)ccc2n1C1CCNCC1	inactive	inactive	inactive	inactive	inactive		inactive		inactive	
C#CC1(O)CCCCC1	inactive	inactive	inactive	inactive	inactive		inactive	inactive	inactive	inactive
CC[N+]1(CC)CCC(OC(=O)C(O)(c2ccccc2)c2ccccc2)C1 (stereo not given)	inactive	inactive	inactive	inactive			inactive	inactive		inactive
Clc1ccc(C2(Cn3cncn3)OCCO2)c(Cl)c1	inactive	inactive	inactive	inactive	inactive		inactive		inactive	inactive
COc1nc(C)nc(NC(=O)NS(=O)(=O)c2ccccc2Cl)n1	inactive	inactive	inactive	inactive	inactive		inactive	inactive	inactive	inactive
Oc1ccc(Cl)c(Cl)c1	inactive	inactive	inactive	49.7 µM (active)	inactive	-11.7%	inactive	inactive	inactive	
Cc1nn(-c2cc(NS(C)(=O)=O)c(Cl)cc2Cl)c(=O)n1C(F)F	inactive	inactive	inactive	inactive	inactive	-8.62%	inactive			inactive
CCOC(=O)CCN(SN(C)C(=O)Oc1cccc2c1OC(C)(C)C2)C(C)C	inactive	inactive	inactive	inactive	61.1 µM (active)	-43.3%	inactive	inactive	inactive	inactive
Cc1ccccc1OP(=O)(Oc1ccccc1C)Oc1ccccc1C	inactive	inactive	inactive	90.1 µM (active)	inactive	-4.53%	inactive	inactive	inactive	
CCCCC(CC)COC(=O)c1ccccc1C(=O)OCC(CC)CCCC (stereo not given)	inactive	inactive	inactive	inactive			inactive	inactive		inactive
NC(=O)C(Cl)Cl	inactive	inactive	inactive	inactive			inactive	inactive	inactive	inactive
CCN(CC)CCN1C(=O)CN=C(c2ccccc2F)c2cc(Cl)ccc21	inactive	inactive	inactive	inactive	inactive	-10.4% [at 42.5 µM]	inactive	inactive	inactive	
CC(Cc1ccc(OCC(=O)O)cc1)NCC(O)c1csc(C(F)(F)F)n1 (stereo not given)	inactive	inactive	inactive	inactive	inactive	13.9%	inactive	inactive		inactive
[Cl-].[Cl-].[Cl-].[Yb+3]	inactive	inactive	inactive	inactive			inactive	inactive	inactive	inactive
